# Measured values reported in PubChem BioAssay AID1259343 (VanderVen Lab, College of Veterinary Medicine, Cornell …, 2017).
# Among all 6,200 compounds or so, about 2,900 (47%) were called active. So high a share suggests a set chosen from earlier hits. The list shows a part of the results. Values without a mark were called inactive. Rule as the data show it: active = inhibition above about 50%; inactive = the rest.
# Assay: Mycobacterium tuberculosis growth inhibition, primary screen (AID 1259343)
# Conditions: inhibition: at 10 µM, hits give high values; outcome: 10 uM
row,Structure (SMILES),inhibition
1,CC(C)Cc1nc(CN(C)Cc2ccc3c(c2)CCO3)no1,21.8%
2,CCCS(=O)(=O)Oc1ccc([N+](=O)[O-])cc1-c1nc2ccccc2o1,99.4% (active)
3,CC(=O)C1=C(O)CC(c2ccccc2)SC1=Nc1ccccc1 (configuration not stated),57.6% (active)
4,Cc1ccccc1OCC(=O)Nc1ccc2c(c1)CCC(=O)N2CCC(C)C,9.17%
5,CCc1cc2c(=O)n(NC(=O)c3cccc(C)n3)cnc2s1,99.6% (active)
6,CN1CCc2c(sc(NC(=O)c3cccs3)c2-c2nc3ccccc3s2)C1,45.1%
7,O=C(O)c1cnc(-c2ccc(C(F)(F)F)cc2)s1,60.4% (active)
8,O=C(CCl)N1CCN(Cc2cccc3ccccc23)CC1,71.9% (active)
9,NC(=O)C(c1ccc(F)cc1)N1CCOC(c2ccc(F)cc2)C1 (configuration not stated),-5.29%
10,COc1ccc(C(C)O)cc1CSc1nc2ccccc2s1 (configuration not stated),40.5%
11,Cc1c(Cc2ccccc2)c(=O)oc2cc(OCC(N)=O)ccc12,62.1% (active)
12,CSc1ncc(CN2CCCC(C(=O)c3ccc(Oc4ccccc4)cc3)C2)cn1 (configuration not stated),92.1% (active)
13,Cc1c(CN(C)Cc2nc(Cc3cccc(C(F)(F)F)c3)no2)[nH]c2ccccc12,66.5% (active)
14,S=C1Nc2ccccc2C2CC=NN12 (configuration not stated),55.7% (active)
15,Oc1cccc(OCc2cccc(C(F)(F)F)c2)c1,89.2% (active)
16,COc1ccc(Cl)cc1C(=O)Nc1cc(C)nn1-c1nc(C)cc(=O)[nH]1,101% (active)
17,O=S(=O)(/C=C/c1ccccc1)NCCc1cccc2ccccc12,6.24%
18,O=C1c2ccccc2S(=O)(=O)N1c1cccc(Cl)c1,inactive
19,COc1ccc(CCc2nnc(CCC(=O)N3CCC(c4ccc(F)cc4)C3)o2)cc1 (configuration not stated),15.2%
20,Cc1cc(=O)[nH]c(NN=Cc2c3ccccc3cc3ccccc23)n1,49.1%
21,NC(N)=NN=Cc1ccc(-c2ccccc2)cc1,38.6%
22,Cc1cc(=O)[nH]c(-n2nc(C)cc2NC(=O)c2cccc([N+](=O)[O-])c2C)n1,100% (active)
23,Cc1cnc(C)c(N2CCN(Cc3cc(C#CCO)cs3)CC2)n1,39%
24,Fc1ccccc1OCC1CCCN(Cc2nc(CC3CC3)no2)C1 (configuration not stated),19.6%
25,O=C(C=Cc1ccc([N+](=O)[O-])cc1)c1ccc(F)cc1,25.8%
26,Cc1cc(NC(=O)C(C)Nc2ccc(Br)c(C)c2)on1 (configuration not stated),14%

row,Structure (SMILES),inhibition
1,CCOc1cc(C(=O)Nc2cc(C)nn2-c2nc(C)c(CC)c(=O)[nH]2)cc(OCC)c1OCC,-22.4%
2,CCCCn1c(O)c(C=Nc2ccc(CC)cc2)c(C)c(C#N)c1=O,24.8%
3,CCN(CC)S(=O)(=O)c1ccc(C(=O)Nc2nc(-c3ccccc3)cs2)cc1,35.8%
4,COc1ccccc1C(C)(C)C(=O)n1nc(C(F)(F)F)nc1N,7.93%
5,CCCS(=O)(=O)N1CC=C(c2c[nH]c3cc(F)ccc23)CC1,88.2% (active)
6,Cc1cc2c(cc1C)C(=O)C(N1CCOCC1)=C(c1ccccc1)C2=O,40.4%
7,Cc1ccc(Oc2ccc3c(C4CC4)noc3n2)cc1F,64.9% (active)
8,CCN(CC)c1nc2sc(C(=O)NC3(C)CCCC3)cc2s1,32.9%
9,O=S(=O)(NCc1ccc(N2CCCC2)cc1)c1cccc(Br)c1,28.5%
10,COc1ccc(-c2cc(C(=O)O)sc2C)cc1,67.1% (active)
11,Cc1cc2ncn(Cc3ccc(C(C)C)cc3)c2cc1C,-9.75%
12,CCOC(=O)c1c(C)[nH]c(N=Nc2ccc3c(c2)OCO3)c1C,104% (active)
13,O=C(CC1CCS(=O)(=O)C1)Nc1ccc(F)c(-n2cccc2)c1 (configuration not stated),58.4% (active)
14,Cc1cc(=O)[nH]c(-n2nc(C)cc2NC(=O)Cc2cccc3ccccc23)n1,102% (active)
15,Oc1ccc(C=Cc2ccncc2)cc1,37.5%
16,CN(C)S(=O)(=O)c1ccc(CNc2cc(F)ccc2Cl)o1,-3.01%
17,O=C(CSc1ncnc2c1nnn2-c1ccc(F)cc1)OCc1ccccc1,2.43%
18,FC(F)(F)c1cccc(Cc2noc(CN3CCC(OCc4ccccn4)CC3)n2)c1,32%
19,O=[N+]([O-])c1ccc(C=NNc2ccc(Cl)cc2)o1,-17.5%
20,O=C(Nc1nc(C2CC2)cs1)c1cc2ccccc2cc1O,11.4%
21,CN(CC(O)COCc1ccc2c(c1)OCO2)c1ncc(C(F)(F)F)cc1Cl (configuration not stated),78% (active)
22,COc1ccc(CN(C)C2CC(=O)N(c3c(C)cccc3C)C2=O)c(OC)c1 (configuration not stated),101% (active)
23,c1ccc(-c2nc3c(ccc4ccccc43)[nH]2)nc1,96.1% (active)
24,Nc1ccc(-c2nc3cc(Cl)ccc3o2)cc1,90.3% (active)
25,CC1Sc2ccc(C(=O)N(C)Cc3cccc(Cl)c3)cc2NC1=O (configuration not stated),30.6%
26,Cc1cc2nc(CN(C)Cc3nc(Cc4cccc(C(F)(F)F)c4)no3)[nH]c2cc1C,inactive

row,Structure (SMILES),inhibition
1,Cc1ccc(OCCN(C)c2ccccc2)cn1,-0.64%
2,O=C(CCl)N1CCC(Cc2ccccc2)CC1,-0.35%
3,O=S(=O)(c1cc(Br)ccc1Br)N1CCc2ccccc21,102% (active)
4,COC(=O)c1ccc(-c2noc(CN3CCC(C(O)c4cccs4)CC3)n2)cc1 (configuration not stated),16.3%
5,COc1ccc(-c2csc(C(C#N)C(=O)CC3C=CCC3)n2)cc1 (configuration not stated),79.7% (active)
6,COc1ccc(-c2ccc(C(=O)N3CCCC(c4ccccc4)CC3)cn2)cc1 (configuration not stated),36.2%
7,O=C1CCC(C(=O)Nc2ccc(Oc3ccccc3)cc2)N1 (configuration not stated),29.5%
8,CCCc1cc(=O)[nH]c(-n2nc(C)cc2NC(=O)C(C)(C)Oc2ccc(Cl)cc2)n1,2.87%
9,C=CCNC(=S)Nc1ccc(Cl)cc1Cl,4.42%
10,CCN=c1scc(-c2ccc3c(c2)OCCO3)n1N=Cc1cc(C)ccc1C,87.5% (active)
11,O=[N+]([O-])c1ccc(C=NNc2ccnc3cc(Cl)ccc23)o1,99.4% (active)
12,Clc1ccccc1Cc1noc(CN2CCN(Cc3ccccc3)CC2)n1,51.2% (active)
13,C1=CC(c2ccc(C=NNc3ccccn3)s2)CC1 (configuration not stated),-47.3%
14,Brc1cc(CNC2C3CCCC2CN(C2CC2)C3)cs1 (configuration not stated),23.7%
15,CCCc1cc(=O)[nH]c(-n2nc(C)cc2NC(=O)c2ccc(F)cc2)n1,101% (active)
16,COC(=O)c1cc(-c2ccc(OC)cc2)on1,30.9%
17,Cc1ccc(Cl)c2sc(NCCN(C)C)nc12,36.2%
18,CN(Cc1cc(Br)ccc1F)C(=O)NCc1ccco1,-23.8%
19,CC1CCc2c(sc3nc(CN(Cc4ccccc4)CC(O)COCc4ccccc4)[nH]c(=O)c23)C1 (configuration not stated),17.2%
20,OC(COc1ccc(Cl)cc1)CSc1ccc(Br)cc1 (configuration not stated),-20.4%
21,CCOc1ccc(-c2ccnc(N3CCN(C(=O)C(=O)OC)CC3)n2)cc1,53.2% (active)
22,C=CCN1C(=O)NC(=O)/C(=C/c2ccc(OCc3ccccc3F)cc2)C1=O,37.1%
23,CCc1c(C)nc(-c2ccc(OC)cc2)nc1N1CCNCC1,42.7%
24,CCN(CC)S(=O)(=O)c1cccc(S(=O)(=O)c2ccc(Cl)c(Cl)c2)c1,1.03%
25,CCc1ccc(C(O)c2ncc(-c3cccc(C)c3)[nH]2)cc1 (configuration not stated),56.7% (active)
26,CSc1nc2ccc(N=Cc3c[nH]c4ccccc34)cc2s1,95.1% (active)

row,Structure (SMILES),inhibition
1,Cc1ccc2nc(-c3cccc(N)c3C)oc2c1,42.1%
2,Cc1cccc2cc(CNC(C)Cc3ccco3)c(Cl)nc12 (configuration not stated),24.3%
3,Cc1ccc(NC(=O)CCC2CCCO2)cc1Cl (configuration not stated),96.2% (active)
4,Cc1cccc(-c2nc(C)c(Cc3ccccc3)c(N3CCNCC3)n2)c1,101% (active)
5,COc1ccc(Cl)cc1C(=O)Nc1cc(C)nn1-c1nc(C)c(C)c(=O)[nH]1,100% (active)
6,COc1cccc(-c2cc(CC(=O)NC3CCCC3)no2)c1,19.6%
7,N#Cc1c(Cl)nsc1NCCC1CC2CCC1C2 (configuration not stated),96.1% (active)
8,CNC(=O)c1sc(N2CCN(c3ccccc3F)CC2)nc1C,33.2%
9,Cc1ccc(-c2ccc(=O)n(Cc3ccccc3F)n2)cc1,28.8%
10,Cc1nc(C)c(CN2CCCC(C(=O)Nc3ccc(-c4cccc(F)c4)cc3)C2)nc1C (configuration not stated),90.5% (active)
11,Brc1ccccc1CSc1nnc(-c2ccc3c(c2)OCO3)o1,99.6% (active)
12,CC(C)CC(=O)NCC1CCN(c2ccc(Cl)cc2)C1 (configuration not stated),68.8% (active)
13,CC1CCC(NC(=O)COc2ccccc2Br)CC1 (configuration not stated),42.5%
14,CCCCc1ccc(N2C(N)=CS/C2=C(/C#N)S(=O)(=O)c2ccccc2)cc1,89.6% (active)
15,Cc1cn(Cc2csc(C(C)C)n2)cc1C#N,1.23%
16,C=CCNC(=O)N(Cc1ccccn1)c1ccc(Oc2cccc(F)c2)nc1,39.1%
17,C=Cc1ccc(C(=O)N2CCCC(Nc3ccc(F)cc3)C2)cc1 (configuration not stated),75.9% (active)
18,CCN(CC)c1ncnc(N2CCC(c3ccccc3)CC2)c1N,56.1% (active)
19,Clc1ccc(OCCN2CCc3ccccc3C2)cc1,87.5% (active)
20,COC(=O)C(=O)N1CCC(c2nc(-c3ccc(Cl)cc3)no2)CC1,20.8%
21,CCOc1ccc(N=Cc2cccc([N+](=O)[O-])c2)cc1,96.3% (active)
22,O=C1CC(C(=O)NCc2ccccc2Cl)c2ccc(F)cc2N1 (configuration not stated),87.3% (active)
23,CC(=NCCCn1ccnc1)c1c(-c2ccccc2)[nH]n(-c2nc3ccccc3s2)c1=O,52.5% (active)
24,CCCc1nc(CN(C)c2nc(C)nc3sccc23)no1,14.1%
